# Inconclusive results are not listed. Calls of active or inactive are those of the source. Calls come from the whole dose curve; as a rule, active = well fitted inhibition curve with a large enough effect; inconclusive = small, poorly fitted or top-dose-only effect, or effect the other way, or another doubt; inactive = flat fitted curve, though single readings scatter.
# Test: qHTS Assay for Identification of Small Molecule Antagonists for Thrombopoietin (TPO) Signaling Pathway (AID 918); note: nearly all actives have a fitted effect of over 60% in size
# Conditions: TPO-dependent cell signaling reporter, antagonist mode
# Procedure: NIH Molecular Libraries Screening Centers Network [MLSCN]
# NIH Chemical Genomics Center [NCGC]
# The thrombopoietin (TPO) signaling pathway was assayed in murine Ba/F3 cells stably transfected with the human TPO receptor and a luciferase reporter gene controlled by the Glycoprotein IIb promoter (provided by Axxam). BaF3 cells are an IL-3-dependent pro B cell line that upon TPO stimulation, undergo cell division and induce the megakaryocyte marker, Glycoprotein IIb. The assay was screened at the EC50 of TPO (26 pM) to identify inhibitors of the pathway.
# NCGC Assay Protocol Summary:
# Cells were maintained at 37 C and 5% CO2in RPMI with 10% fetal bovine serum, 0.5 ng/mL murine IL-3, 100U/ml penicillin and 100 ug/ml streptomycin. Prior to plating, cells were incubated overnight in medium without IL-3. Cells were plated at 250 cells/5uL/well into white solid 1536-well plates, 23 nL of compounds were delivered by a pin tool, and 1 uL of TPO (26 pM final concentration in IL-3 deficient medium) was added. Following 24 hrs of incubation at 37 C and 5% CO2, 4 uL of Steadylite detector mix (PerkinElmer) was added, the plates incubated at room temperature for 10 min and luminescence was measured for 10 s and 2X binning by a ViewLux detector (Perkin Elmer).
# Potency is the fitted concentration of half-maximal effect.
row,Compound,Potency
1,NC(N)=Nc1ccc2[nH]c3c(c2c1)C[C@]1(O)[C@@H]2Cc4ccc(O)c5c4[C@]1(CCN2CC1CC1)[C@H]3O5,12.6 µM (active)
2,Oc1cc2c(cc1O)[C@H]1c3ccccc3CN[C@@H]1CC2,10 µM (active)
3,N[C@@H]1CCc2cc(O)c(O)cc2C1,10 µM (active)
4,N[C@@H](Cc1cc(O)c(O)cc1O)C(=O)O,12.6 µM (active)
5,C[C@]1(C(=O)O)[C@@H]2CC[C@@H](O2)[C@@]1(C)C(=O)O,5.01 µM (active)
6,COc1ccc2c(c1)CCC1C2CC[C@]2(C)[C@H](NCCCCCCN3C(=O)C=CC3=O)CC[C@@H]12 (stereo partly drawn),2 µM (active)
7,Ic1ccccc1CN[C@@H]1C2CCN(CC2)[C@H]1C(c1ccccc1)c1ccccc1,12.6 µM (active)
8,C/C=C(\C)C(=O)O[C@@H]1C(C)=C2[C@H]([C@@H]1OC(=O)CCCCCCC)[C@@](C)(OC(C)=O)C[C@@H](OC(=O)CCC)[C@@]1(O)[C@H]2OC(=O)[C@]1(C)O,0.0501 µM (active)
9,C[C@]12Cc3cn4c(nc3C=C1CC[C@H]1[C@@H]2CC[C@@]2(C)[C@H]1CC[C@@]2(O)C#N)nc1ccccc14,10 µM (active)
10,C=CCN1CCc2cccc3c2[C@@H]1Cc1ccc(O)c(O)c1-3,10 µM (active)
11,CCCN1CCc2cccc3c2[C@@H]1Cc1ccc(O)c(O)c1-3,12.6 µM (active)
12,CN[C@@H](C)[C@@H](O)c1ccccc1,3.16 µM (active)
13,CC[C@@H]1CN2CCc3cc(OC)c(OC)cc3[C@H]2C[C@@H]1C[C@@H]1NCCc2cc(OC)c(OC)cc21,0.0631 µM (active)
